Results from PubChem BioAssay (NCI).
The panel holds about 83,000 compounds, 20% with a hit somewhere; the sample as a whole holds those more often.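 How to read the values: 0–100, growth inhibition (40 = 60% inhibited); 0, no net growth; -100 to 0, cell death (-40 = 40% of starting cells died; -100 = all dead).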 Calls of active or inactive are those of the source. Rule for the calls: active = growth percent below 10; inactive = the rest.

Assays:
Test in all cases: NCI-60 one-dose screen, 48 h (100 = growth as untreated, 0 = no growth, -100 = all killed)
Conditions in all cases: 10 µM unless noted
DU-145 prostate = test system: DU-145 prostate
K-562 leukemia = test system: K-562 leukemia
MALME-3M melanoma = test system: MALME-3M melanoma
MDA-MB-231 breast = test system: MDA-MB-231 breast
RXF 393 renal = test system: RXF 393 renal
SF-268 CNS = test system: SF-268 CNS
SF-295 CNS = test system: SF-295 CNS
SF-539 CNS = test system: SF-539 CNS
UACC-257 melanoma = test system: UACC-257 melanoma
M14 melanoma = test system: M14 melanoma
HCT-15 colon = test system: HCT-15 colon
HT29 colon = test system: HT29 colon
SNB-75 CNS = test system: SNB-75 CNS
SNB-19 CNS = test system: SNB-19 CNS
U251 CNS = test system: U251 CNS
PC-3 prostate = test system: PC-3 prostate
SK-MEL-5 melanoma = test system: SK-MEL-5 melanoma
UACC-62 melanoma = test system: UACC-62 melanoma
LOX IMVI melanoma = test system: LOX IMVI melanoma
SK-MEL-28 melanoma = test system: SK-MEL-28 melanoma

Measured: growth

Cc1cc[c-]cc1.Fc1c[c-]c(-c2ccccn2)c(F)c1.[Pt+2].c1ccc(P(C[PH+](c2ccccc2)c2ccccc2)c2ccccc2)cc1
inactive: DU-145 prostate 17.5% | RXF 393 renal 23.1% | SF-539 CNS 21.5% | M14 melanoma 22% | HCT-15 colon 47% | HT29 colon 16.9% | SNB-19 CNS 17.5% | U251 CNS 12.9% | PC-3 prostate 11.2% | LOX IMVI melanoma 18.5% | SK-MEL-28 melanoma 36.4%
active: K-562 leukemia 8.02% | MALME-3M melanoma -15.8% | MDA-MB-231 breast -9.05% | SF-268 CNS 9.02% | SF-295 CNS 6.93% | UACC-257 melanoma -12.1% | SNB-75 CNS 4.48% | SK-MEL-5 melanoma -94.9% | UACC-62 melanoma 9.82%

Cc1ccc(N(C(=O)CCc2c[nH]c3ccccc23)[C@H](C(=O)Nc2ccc(Cl)cc2)c2cccc([N+](=O)[O-])c2)cc1
inactive: DU-145 prostate 81.6% | K-562 leukemia 37.8% | MALME-3M melanoma 99% | MDA-MB-231 breast 75.4% | RXF 393 renal 95.7% | SF-268 CNS 70.7% | SF-295 CNS 105% | SF-539 CNS 89.7% | UACC-257 melanoma 90.1% | M14 melanoma 78.4% | HCT-15 colon 70.7% | HT29 colon 86.5% | SNB-75 CNS 84.1% | SNB-19 CNS 92.2% | U251 CNS 78% | PC-3 prostate 62.2% | SK-MEL-5 melanoma 75.9% | UACC-62 melanoma 33.7% | LOX IMVI melanoma 45.1% | SK-MEL-28 melanoma 114%

S=C(c1ccc2c(c1)OCO2)N1CCN(c2ccccc2Cl)CC1
inactive: DU-145 prostate 105% | K-562 leukemia 108% | MALME-3M melanoma 72% | MDA-MB-231 breast 98.7% | RXF 393 renal 109% | SF-268 CNS 94% | SF-295 CNS 118% | SF-539 CNS 102% | UACC-257 melanoma 96.2% | M14 melanoma 99.3% | HCT-15 colon 96.2% | HT29 colon 93.6% | SNB-75 CNS 100% | SNB-19 CNS 99.4% | U251 CNS 95.2% | PC-3 prostate 84.7% | SK-MEL-5 melanoma 89.6% | UACC-62 melanoma 89.5% | LOX IMVI melanoma 111% | SK-MEL-28 melanoma 103%

Cc1cc(NCc2cc(Nc3ccnc4cc(Cl)ccc34)ccc2F)nc(N2CCOCC2)n1
inactive: DU-145 prostate 23.8% | MDA-MB-231 breast 19.1% | SF-268 CNS 42.4% | UACC-257 melanoma 50.8% | HCT-15 colon 12.4% | SNB-19 CNS 56.1% | PC-3 prostate 37.5% | SK-MEL-5 melanoma 28.4%
active: K-562 leukemia 4.21% | MALME-3M melanoma -0.307% | RXF 393 renal -3.51% | SF-295 CNS -71.6% | SF-539 CNS -29.4% | M14 melanoma -22.9% | HT29 colon 8.57% | SNB-75 CNS -22.2% | U251 CNS -48% | UACC-62 melanoma 4.01% | LOX IMVI melanoma -78.4% | SK-MEL-28 melanoma 5.36%

COC(=O)[C@H](CSC)N(C)C(=O)[C@@H]1CSSC[C@@H](NC(=O)c2nc3ccccc3cc2O)C(=O)NCC(=O)N1C
inactive: DU-145 prostate 77.6% | K-562 leukemia 48.8% | MALME-3M melanoma 96.7% | MDA-MB-231 breast 81.3% | RXF 393 renal 101% | SF-268 CNS 79.2% | SF-295 CNS 114% | SF-539 CNS 87.2% | UACC-257 melanoma 76.1% | M14 melanoma 46.2% | HCT-15 colon 99.1% | HT29 colon 76.1% | SNB-75 CNS 132% | SNB-19 CNS 92.7% | U251 CNS 91.2% | PC-3 prostate 72.7% | SK-MEL-5 melanoma 38% | UACC-62 melanoma 60% | LOX IMVI melanoma 48.3% | SK-MEL-28 melanoma 83.4%

C=CCn1c(C)nc2cc(Nc3nc(N4CCCC4)nc4ccccc34)ccc21
inactive: DU-145 prostate 73.8% | MALME-3M melanoma 122% | MDA-MB-231 breast 42% | RXF 393 renal 52.4% | SF-268 CNS 86.9% | SF-295 CNS 83.7% | SF-539 CNS 90.1% | UACC-257 melanoma 115% | M14 melanoma 89.7% | HCT-15 colon 79.4% | SNB-75 CNS 83.6% | SNB-19 CNS 107% | U251 CNS 96.6% | PC-3 prostate 98.7% | SK-MEL-5 melanoma 62.4% | UACC-62 melanoma 113% | SK-MEL-28 melanoma 80.1%
active: K-562 leukemia 1.94% | HT29 colon 5.63% | LOX IMVI melanoma 2.4%

O=C1N=c2cc3c(cc2=C/C1=C/c1sc(=S)n(CCc2ccc(O)cc2)c1O)OCCO3
active: K-562 leukemia 6.11% | HCT-15 colon 9.98% | LOX IMVI melanoma 3.28%
inactive: DU-145 prostate 80.6% | MALME-3M melanoma 36.7% | MDA-MB-231 breast 24.8% | RXF 393 renal 92.9% | SF-268 CNS 91.7% | SF-295 CNS 101% | SF-539 CNS 95.8% | UACC-257 melanoma 90.3% | M14 melanoma 27.8% | HT29 colon 21.2% | SNB-75 CNS 61.4% | SNB-19 CNS 22.9% | U251 CNS 17.8% | PC-3 prostate 41.4% | SK-MEL-5 melanoma 83.3% | UACC-62 melanoma 20.7% | SK-MEL-28 melanoma 38.7%

Cc1cccc(Cc2cnc(NC(=O)/C=C/c3ccco3)s2)c1
inactive: DU-145 prostate 15.9% | MALME-3M melanoma 54.8% | MDA-MB-231 breast 56.5% | SF-268 CNS 49.4% | UACC-257 melanoma 41.3% | M14 melanoma 10.3% | HCT-15 colon 12.8% | SNB-75 CNS 16.8% | SNB-19 CNS 52.2% | U251 CNS 20.6% | PC-3 prostate 27.2% | SK-MEL-5 melanoma 11.2% | UACC-62 melanoma 28.1% | LOX IMVI melanoma 18.8% | SK-MEL-28 melanoma 62.2%
active: K-562 leukemia 8.09% | RXF 393 renal -0.566% | SF-295 CNS 6.75% | SF-539 CNS -19.9% | HT29 colon 6.71%

Cc1cc(NCc2cc(Nc3ccnc4cc(Cl)ccc34)ccc2F)nc(N2CCSCC2)n1
inactive: DU-145 prostate 23.6% | SF-268 CNS 38.8% | UACC-257 melanoma 17.6% | SNB-19 CNS 42.9% | PC-3 prostate 26.6%
active: K-562 leukemia -24.9% | MALME-3M melanoma -30.7% | MDA-MB-231 breast -8.18% | RXF 393 renal -5.98% | SF-295 CNS -57.3% | SF-539 CNS -72.2% | M14 melanoma -51.6% | HCT-15 colon 1.94% | HT29 colon -27.3% | SNB-75 CNS -31.7% | U251 CNS -71.4% | SK-MEL-5 melanoma -13.8% | UACC-62 melanoma -54.4% | LOX IMVI melanoma -89.2% | SK-MEL-28 melanoma -64.3%

C[n+]1cc2cc(C(N)=O)[nH]c3c(=N)c(Cl)c(N)c1c23
inactive: DU-145 prostate 69.7% | K-562 leukemia 53% | MALME-3M melanoma 99.1% | MDA-MB-231 breast 53.7% | RXF 393 renal 73.8% | SF-268 CNS 64.8% | SF-295 CNS 74.1% | SF-539 CNS 90.6% | UACC-257 melanoma 45.5% | M14 melanoma 59.9% | HCT-15 colon 42.1% | HT29 colon 35.3% | SNB-75 CNS 86.3% | SNB-19 CNS 75.1% | U251 CNS 62.2% | PC-3 prostate 48.4% | SK-MEL-5 melanoma 79.2% | UACC-62 melanoma 78% | LOX IMVI melanoma 64.2% | SK-MEL-28 melanoma 109%

COc1ccc2[nH]c(O)c(C(=Nc3ccc(N(C)C(=O)CN4CCN(C)CC4)cc3)c3ccccc3)c2c1
active: K-562 leukemia 5.35% | RXF 393 renal -25.1% | SF-539 CNS -38.9% | SNB-75 CNS -5.94% | LOX IMVI melanoma 9.09%
inactive: DU-145 prostate 27.7% | MALME-3M melanoma 43.5% | MDA-MB-231 breast 28.4% | SF-268 CNS 30.7% | SF-295 CNS 48.3% | UACC-257 melanoma 65.9% | M14 melanoma 29.3% | HCT-15 colon 24.7% | HT29 colon 18% | SNB-19 CNS 57.5% | U251 CNS 45.1% | PC-3 prostate 56.6% | SK-MEL-5 melanoma 67.3% | UACC-62 melanoma 75.3% | SK-MEL-28 melanoma 42.4%

Cn1c(-c2c(N)n(Cc3ccc(C(F)(F)F)cc3)c3nc(C#N)c(C#N)nc23)nc2ccccc21
inactive: SF-268 CNS 43.3% | M14 melanoma 16.2% | HCT-15 colon 12.5% | SNB-75 CNS 15.1% | SNB-19 CNS 21.3% | UACC-62 melanoma 18.6% | SK-MEL-28 melanoma 28.8%
active: DU-145 prostate -4.79% | K-562 leukemia -30.7% | MALME-3M melanoma -23.9% | MDA-MB-231 breast -13.2% | RXF 393 renal 4.46% | SF-295 CNS -27.5% | SF-539 CNS 8.23% | UACC-257 melanoma 6.78% | HT29 colon 9.72% | U251 CNS 5.09% | PC-3 prostate -26.6% | SK-MEL-5 melanoma -10.4% | LOX IMVI melanoma 2.4%

COC(=O)c1c2c(c(C)[n+]([O-])c1C)C(=O)C(NCc1ccc(F)cc1)=CC2=O
active: K-562 leukemia 9.12% | MALME-3M melanoma -95.7% | MDA-MB-231 breast 1.94% | SF-539 CNS 0.757% | UACC-257 melanoma -36.8% | M14 melanoma 2.89% | HT29 colon 7.24% | SNB-19 CNS 3.72% | U251 CNS -13.9% | PC-3 prostate 3.57% | SK-MEL-5 melanoma -47.9% | UACC-62 melanoma -35.5%
inactive: DU-145 prostate 42.5% | RXF 393 renal 56.9% | SF-268 CNS 23% | SF-295 CNS 69.1% | HCT-15 colon 14% | SNB-75 CNS 128% | LOX IMVI melanoma 20.3% | SK-MEL-28 melanoma 72.4%

COC(=O)c1c2c(c(C)[n+]([O-])c1C)C(=O)C(NCc1ccc(F)c(Cl)c1)=CC2=O
active: K-562 leukemia 5.87% | MALME-3M melanoma -93.5% | MDA-MB-231 breast 2.68% | SF-268 CNS 9.33% | SF-539 CNS 3.31% | UACC-257 melanoma -69.3% | M14 melanoma -19.6% | HCT-15 colon 8.29% | HT29 colon 5% | SNB-19 CNS 7.17% | U251 CNS -20.4% | PC-3 prostate 5.89% | SK-MEL-5 melanoma -71.6% | UACC-62 melanoma -42% | LOX IMVI melanoma 9.57%
inactive: DU-145 prostate 36.2% | RXF 393 renal 36.2% | SF-295 CNS 39% | SNB-75 CNS 109% | SK-MEL-28 melanoma 57.9%

O=C1CCC2=C3C4CCCCC4C(=O)C4CCCC(OC2C1)C34 (stereo not given)
active: DU-145 prostate 0.534% | K-562 leukemia 5.63% | MALME-3M melanoma -33% | RXF 393 renal -80.8% | SF-268 CNS 3.25% | SF-539 CNS 4.64% | M14 melanoma 0.565% | HCT-15 colon 4.39% | U251 CNS 4.33% | SK-MEL-5 melanoma -77.9% | LOX IMVI melanoma 1.47%
inactive: MDA-MB-231 breast 28% | SF-295 CNS 33.4% | UACC-257 melanoma 28.8% | HT29 colon 85.6% | SNB-75 CNS 43.1% | SNB-19 CNS 34.1% | PC-3 prostate 46.7% | UACC-62 melanoma 50.3% | SK-MEL-28 melanoma 52%
